# ALOX12 inhib: qHTS Assay for Inhibitors of 12-hLO (12-human lipoxygenase) | Polyunsaturated fatty acid lipoxygenase ALOX12 (Homo sapiens), P18054 | purified 12-hLO, xylenol orange hydroperoxide absorbance | Potency, µM (top dose mostly 57.1 µM), without a hit: top-dose activity change, negative = inhibition, hits mostly inhibitors | hit rate 0.12% among 150,000 | AID 1452, 2008; further: potency means the concentration at half of the fitted maximal effect; nearly all actives have a fitted effect of over 55% in size
# Target sequence (P18054 whole entry, looked up): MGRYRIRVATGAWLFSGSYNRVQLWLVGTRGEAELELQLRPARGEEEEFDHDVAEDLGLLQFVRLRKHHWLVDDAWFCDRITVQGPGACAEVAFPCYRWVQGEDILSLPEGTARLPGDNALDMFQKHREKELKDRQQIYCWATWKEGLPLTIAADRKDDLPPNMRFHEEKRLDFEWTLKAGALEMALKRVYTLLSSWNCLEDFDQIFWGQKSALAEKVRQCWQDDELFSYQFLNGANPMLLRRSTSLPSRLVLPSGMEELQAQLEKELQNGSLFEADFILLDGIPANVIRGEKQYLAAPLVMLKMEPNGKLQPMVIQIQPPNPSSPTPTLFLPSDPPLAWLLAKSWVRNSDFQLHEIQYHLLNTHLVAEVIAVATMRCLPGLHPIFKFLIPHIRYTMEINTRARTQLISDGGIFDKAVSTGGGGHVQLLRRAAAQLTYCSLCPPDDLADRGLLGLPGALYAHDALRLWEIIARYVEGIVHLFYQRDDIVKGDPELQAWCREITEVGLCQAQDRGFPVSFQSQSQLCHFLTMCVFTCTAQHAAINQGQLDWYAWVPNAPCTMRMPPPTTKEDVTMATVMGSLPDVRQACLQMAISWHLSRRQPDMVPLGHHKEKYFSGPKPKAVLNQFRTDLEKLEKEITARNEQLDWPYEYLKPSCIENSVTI
#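 Hydroperoxide output read as Fe(III)-xylenol orange absorbance, 573-to-405 nm ratio, after 30 min reaction with 40 uM arachidonic acid. Enzyme: 150 nM purified human 12hLO, 15 min compound preincubation; 25 mM Hepes pH 7.0, room temperature.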
# 15-hLO-2 inh: qHTS Assay for Inhibitors of 15-hLO-2 (15-human lipoxygenase 2); hit rate 0.56% among 110,000; purified 15hLO-2, xylenol orange hydroperoxide absorbance; Polyunsaturated fatty acid lipoxygenase ALOX15B (Homo sapiens), O15296; Potency, µM (doses to about 57.1 µM), inactives show top-dose activity change, negative = inhibition, hits mostly inhibitors; further: potency means the concentration at half of the fitted maximal effect; nearly all actives have a fitted effect of over 60% in size
#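 Purified human 15hLO-2 (50 nM) preincubated 15 min with compound, then 45 uM arachidonic acid for 90 min at RT in 25 mM Hepes pH 7.5, 0.01% Triton X-100. Hydroperoxide detected by Fe-xylenol orange; 573/405 nm absorbance ratio.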
# PNC assembly inh: High Content Assay for Compounds that inhibit the Assembly of the Perinucleolar Compartment | PC3M PTB-GFP, PNC prevalence imaging, 16 h; active compounds read low | activity change (PNC), negative = inhibition, % at 10 µM | hit rate 3.1% among 140,000 | AID 2417, 2010;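 active means readout at or below -70, meaning at least 70% loss of cells showing the perinucleolar compartment, a nuclear body marking cancer cells; inconclusive means readout between -30 and a set limit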;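 further: plate controls were DMSO wells for no effect and camptothecin positive control wells for full effect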
#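 Compounds are pinned in duplicate onto adhered PC3M cells stably expressing GFP-tagged PTB and incubated 16 h at 37 C. Cells are then fixed, nuclei stained with Hoechst, and PNC-positive cells counted.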
# Active calls of the source: *; ? = inconclusive; / = no result given; [ ] = another dose, or the depositor's remark. Shown are actives, neighbours in structure and some others; about 3.1% of the full set was active somewhere. Unless noted, the call rests on the fitted dose curve; in most records, active means well fitted curve in the direction sought with a large enough effect; inconclusive means small, poorly fitted or top-dose-only effect, or another doubt; inactive means no such curve, though single readings can be large; an effect the other way counts as inactive or inconclusive. Unless noted, on the % scale 0 is the no-effect control and ±100 the full control effect.
SMILES,ALOX12 inhib,15-hLO-2 inh,PNC assembly inh
O=C(Nc1nc2c(s1)CCCC2)c1cccs1,5.0%,22.3%,-0.7
Cc1nc2ccccn2c1C(=O)NCc1cccnc1,0.5%,5.9%,-85.5*
C=Cc1ccccn1,-1.4%,-0.4%,/
CC(=O)Nc1ccc(NC(=O)Cc2sc(C)nc2-c2ccc(C)cc2)cc1,-6.5%,/,30.3
COc1ccc(C2C(C(C)=O)=C(O)C(=O)N2c2cccnc2)c(OC)c1 (centres undefined),4.7%,/,?
CC(=O)NCCNc1nc(-c2cccc(NS(C)(=O)=O)c2)nc2ccccc12,/,-2.1%,/
COc1ccc(NCc2nnc(SCC(=O)NCc3ccccc3)n2-c2ccccc2OC)cc1,-10.9%,/,-105.8*
CCCCCNC1=CC(=O)CC(c2ccccc2)C1 (centres undefined),1.5%,-7.1%,-83.5*
CS(=O)(=O)N1CCC2(CC1)CN(c1ccccc1)C2,-1.9%,-1.8%,/
CC(C)(C)n1nnnc1C(c1ccc(C(F)(F)F)cc1)N(Cc1ccc(F)cc1)Cc1ccco1 (centres undefined),-0.7%,/,-118.9*
CC(CCc1ccccc1)NC(=O)c1ccc(NC(=O)c2cccc(Br)c2)cc1 (centres undefined),-7.3%,/,-113.4*
CC1(C)CC(=O)C(C(c2ccncc2)C2C(=O)CC(C)(C)CC2=O)C(=O)C1,-1.7%,-0.5%,-86.7*
CC(=O)[C@@H]1[C@@H]2C(=O)N(c3ccc(F)c(Cl)c3)C(=O)[C@@H]2C2c3ccccc3C=CN21 (some centres undefined),-0.6%,/,53.3
CC(=O)c1ccccc1C(=O)NCc1cccnc1,-0.9%,/,-10.9
O=C(NCCNC[C@@H](O)COc1ccc(O)cc1)N1CCOCC1,-3.0%,14.1%,/
O=C(c1cccc(F)c1)N1CCC2(CCN(Cc3cc(C(F)(F)F)cc(C(F)(F)F)c3)CC2)CC1,4.4%,33.6%,/
CC(C)CNC1=CC(=O)CC(c2ccco2)C1 (centres undefined),-16.7%,-15.7%,-80.9*
Cc1cccc(N2CCN(CC(O)COCc3cccs3)CC2)c1C (centres undefined),-4.4%,/,-115.2*
CCn1cc(/C=N\NC(=O)c2ccc(Cl)cc2)cn1,-5.9%,/,?
NC(=O)CC[C@H](NC(=O)c1ccc(F)cc1)C(=O)OCC(=O)Nc1c(F)c(F)c(F)c(F)c1F,1.5%,/,-91.9*
Oc1ccc(/C=C\c2cc(O)cc(O)c2)cc1,-15.3%,-13.8%,/
COc1ccc(C(=O)CSc2n[nH]c(-c3ccco3)n2)cc1,-1.7%,4.2%,-107.0*
COC1C[C@@H](O[C@@H]2C(C)C(=O)OC(C)C(C)[C@H](OC(C)=O)C(C)C(=O)[C@@]3(CO3)CC(C)C(OC3OC(C)CC(N(C)C)[C@H]3OC(C)=O)C2C)OC(C)[C@@H]1OC(C)=O (some centres undefined),0.4%,8.9%,/
COc1ccc(Nc2ccnc(Nc3ccc(OC)cc3)n2)cc1,-2.2%,/,-93.4*
O=C(Nc1cccc(C(F)(F)F)c1)NC1CCN(S(=O)(=O)c2ccc(F)cc2)CC1,-11.5%,3.6%,24.7
SMILES,ALOX12 inhib,15-hLO-2 inh,PNC assembly inh
COc1ccccc1N1CCN(C2CCN(C(=O)c3cccs3)CC2)CC1,-21.0%,/,-118.9*
O=C(c1cccc(F)c1)N1CCC2(CC1)CN(c1ccccn1)C2,0.1%,3.1%,/
CC(CCc1ccccc1)NC(=O)c1ccc(NC(=O)c2ccccc2)cc1 (centres undefined),-0.9%,/,-5.7
COc1ccccc1NC(C)=O,0.4%,3.5%,2.9
CC(=O)Nc1cccc(Oc2ncnc3scc(-c4ccc(C)cc4)c23)c1,-3.6%,/,-83.1*
CC(C)C[C@@H](CC(=O)N[C@@H](CCC(=O)O)CC(=O)O)NC(=O)[C@@H]1CNCC[C@H]1NC(=O)C[C@@H](NC(=O)C[C@H](Cc1c[nH]c2ccccc12)NC(=O)[C@@H]1CNCC[C@H]1N)C(C)C,2.0%,/,/
CCC1=NNc2cccc3c(OC)ccc1c23,-5.3%,5.01µM*,30.4
O=C(O)c1nnsc1COCc1ccccc1,3.6%[11.4 µM],-4.5%[11.4 µM],/
Cc1ccc(-c2nnc(N3CCCCC3)c3ccccc23)cc1S(=O)(=O)N1CCN(C)CC1,-3.8%,4.2%,62.7
Cc1nn(C)cc1CNC(=O)c1cnn2c1NC(c1ccc(Br)cc1)CC2C(F)(F)F (centres undefined),-10.4%,-1.0%,-4.8
NCCCCNS(=O)(=O)c1cccc2c(Cl)cccc12,-0.6%,41.1%,/
NCc1nnn(Cc2ccccc2)c1N,2.5%[11.4 µM],1.4%[11.4 µM],/
C[C@@H]1CC2(OC3C[C@@]4(C)C5=CC[C@H]6C(C)(C)C(O[C@@H]7OC[C@@H](O)[C@H](O)[C@H]7O)CC[C@@]67C[C@@]57CC[C@]4(C)C31)OC(O)C1(C)OC21 (some centres undefined),-2.4%,-15.3%,/
CC(C)CC(N)C(=O)NC(C)C(=O)O (centres undefined),-3.4%,5.9%,/
CS(=O)(=O)N1CCC[C@@]2(CCN(Cc3ccccc3)C2)C1,-2.3%,-3.1%,/
CC1=C(C(=O)c2ccccc2)C(c2cn(-c3ccccc3)nc2-c2ccc(Cl)cc2)NC(=S)N1 (centres undefined),15.8µM*,7.94µM*,-17.3
C=CC[C@@H]1Cc2c(Br)ccc(Br)c2[C@@H](CC=C)N1,-1.4%,/,?
COc1cc2c(cc1OC)C(c1ccc(N)cc1)=NNC(=O)C2,-2.8%,11.4%,/
Cc1cc2nc(-c3ccc(SCC(=O)N4CCN(C(=O)c5ccco5)CC4)nc3)[nH]c2cc1C,14.6%,44.8%,-27.8
CC1(C)OC2CC3C4CC(F)C5=CC(=O)CC[C@@]5(C)C4C(O)C[C@@]3(C)[C@]2(C(=O)CO)O1 (some centres undefined),1.4%,-1.3%,/
Cc1[nH]c2ccccc2c1/C=C/c1nc2ccccc2c(=O)n1-c1ccc([N+](=O)[O-])cc1,-3.8%,/,?
CC(C)(C)c1nc(SCC(=O)Nc2nc3c(s2)CCCC3)c2ccccc2n1,-3.5%,/,-94.8*
CC1(C)CC(=O)C(C=Nc2ccc(Cl)cn2)=C(O)C1,-2.3%,-6.3%,-7.6
CC(=O)NCCNc1ncnc2ccc(-c3ccc4c(c3)OCO4)cc12,/,13.7%,/
N#Cc1cnc(SCC(=O)NNC(=O)COc2cccc3ccccc23)nc1N,-1.8%,/,?
SMILES,ALOX12 inhib,15-hLO-2 inh,PNC assembly inh
COc1ccc(Cc2nnc(NC(=O)Cc3cccs3)s2)cc1OC,-11.2%,/,-100.0*
Cc1ccc(CCCC(=O)O)cc1C,-5.4%[11.4 µM],-1.8%[11.4 µM],/
CCCCC/C=C\C=C\C(O)CCCCCCCC(=O)O (centres undefined),2.2%,/,/
O=C(c1ccco1)N1CCC[C@@]2(CCN(c3ccccn3)C2)C1,0.8%,-4.6%,/
COc1ccc(C2C(C(=O)NCc3cccnc3)c3ccccc3C(=O)N2C)cc1OC (centres undefined),-0.5%,-2.4%,?
O=C(O)Cc1cc(I)c(Oc2cc(I)c(O)c(I)c2)c(I)c1,-0.8%,-1.2%,/
CCCOc1ccc(N2C(=O)CC(N3CCN(c4ccccc4F)CC3)C2=O)cc1 (centres undefined),-3.2%,-5.7%,21.1
Cc1ccc(C)c(N2CCN(C(=O)c3ccccc3Br)CC2)c1,2.0%,1.4%,-80.1*
COc1ccc(CNc2ccnc(-c3cccnc3)n2)c(OC)c1,/,0.5%,/
COC(=O)[C@H](CCSC)NC(=O)Nc1ccc(C(C)=O)cc1,-0.8%,0.9%,?
O=C1C(Cl)=C(NC2CCc3ccccc32)C(=O)c2ncccc21 (centres undefined),-3.9%,?,/

# Screening results as filed in PubChem.
